This is a sample that favours compounds with a hit; in the whole collection about 1.2% have one here.
RAD54 branch: inhibitors of human RAD54 branch migration | RAD54 Holliday junction branch migration, FAM/BHQ fluorescence | inhibition, % at 10.4 µM | 360,000 tested, 0.14% active;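 active = mean normalized replicate activity at least 40 and at least half of replicates scoring 40 or more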;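 also: inhibitors cause a drop in the FAM fluorescence signal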
Glyco luc inh: N-linked glycosylation inhibition | AID 588692 | 360,000 tested, 0.23% active | reporter increase, % at 12.5 µM | D54 ERlucT glycosylation luciferase reporter, 24 h; percent of 100 nM tunicamycin response;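 active = mean luciferase reporter signal, scaled so untreated is 0 and the glycosylation-blocking control 100, at or above a set limit in every replicate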;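 also: luciferase carries N-glycosylation sites so blocking glycosylation raises the light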
CASP6 VEID inh: blocks human caspase-6 cleavage activity; P55212; purified caspase-6, Z-VEID-R110 cleavage fluorescence; inhibition, % at 12.5 µM; 350,000 tested, 0.53% active;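 active = mean inhibition across replicates at least about 35%, with every replicate also reaching that limit, limit read from the data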
RAD52 inh: blocks human RAD52 DNA annealing | P43351 | recombinant RAD52 DNA annealing, FRET fluorescence | inhibition, % at 18.7 µM | 360,000 tested, 0.46% active;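 active = every replicate showing at least 50% inhibition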
NSD2 HMT inh: NSD2 (human) methyltransferase inhibition | O96028 | NSD2 peptide methylation, AlphaScreen, 120 min | inhibition, % at 12.5 µM | 310,000 tested, 0.54% active; in the data active = inhibition above about 50%
Target sequence (O96028 whole entry, looked up): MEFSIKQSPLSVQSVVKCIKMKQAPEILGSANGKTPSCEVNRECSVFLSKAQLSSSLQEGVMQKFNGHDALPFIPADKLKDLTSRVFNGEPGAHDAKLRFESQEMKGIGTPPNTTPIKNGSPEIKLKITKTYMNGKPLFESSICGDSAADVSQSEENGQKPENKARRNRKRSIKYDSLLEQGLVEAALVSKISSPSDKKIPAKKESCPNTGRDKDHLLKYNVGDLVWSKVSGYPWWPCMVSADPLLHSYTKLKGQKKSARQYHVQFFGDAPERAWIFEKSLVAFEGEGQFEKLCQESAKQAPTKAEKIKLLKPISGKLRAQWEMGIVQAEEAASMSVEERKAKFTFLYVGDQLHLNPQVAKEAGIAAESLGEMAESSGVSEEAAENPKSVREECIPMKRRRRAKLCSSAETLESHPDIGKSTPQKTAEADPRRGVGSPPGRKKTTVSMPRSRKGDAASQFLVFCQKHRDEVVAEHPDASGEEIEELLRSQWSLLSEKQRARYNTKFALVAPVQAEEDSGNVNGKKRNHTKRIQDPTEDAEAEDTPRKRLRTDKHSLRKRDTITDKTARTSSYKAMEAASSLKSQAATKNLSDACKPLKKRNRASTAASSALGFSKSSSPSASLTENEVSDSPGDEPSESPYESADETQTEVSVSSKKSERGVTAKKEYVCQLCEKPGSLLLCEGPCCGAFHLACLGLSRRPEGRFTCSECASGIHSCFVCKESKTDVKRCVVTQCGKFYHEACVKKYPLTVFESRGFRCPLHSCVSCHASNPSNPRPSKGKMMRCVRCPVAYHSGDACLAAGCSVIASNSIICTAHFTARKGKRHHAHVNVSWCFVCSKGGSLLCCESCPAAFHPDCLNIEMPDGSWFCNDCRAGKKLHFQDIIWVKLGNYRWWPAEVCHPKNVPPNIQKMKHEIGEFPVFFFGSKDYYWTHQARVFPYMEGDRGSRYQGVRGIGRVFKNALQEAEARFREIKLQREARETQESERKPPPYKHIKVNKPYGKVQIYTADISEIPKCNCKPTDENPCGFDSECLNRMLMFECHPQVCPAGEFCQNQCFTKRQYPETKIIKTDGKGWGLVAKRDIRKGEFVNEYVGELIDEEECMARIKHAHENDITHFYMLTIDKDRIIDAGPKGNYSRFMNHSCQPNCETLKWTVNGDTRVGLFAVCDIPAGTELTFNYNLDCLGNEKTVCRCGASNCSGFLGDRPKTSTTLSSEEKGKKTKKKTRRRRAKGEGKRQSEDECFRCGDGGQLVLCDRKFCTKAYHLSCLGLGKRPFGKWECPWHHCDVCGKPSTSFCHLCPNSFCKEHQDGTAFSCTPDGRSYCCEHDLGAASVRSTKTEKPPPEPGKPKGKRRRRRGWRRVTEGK
Numbers stand for hits; – = inactive; · = no result shown; ! = not confirmed by another sample.

SMILES | RAD54 branch | Glyco luc inh | CASP6 VEID inh | RAD52 inh | NSD2 HMT inh
CO[C@H]1CN(C)C(=O)c2ccc(NS(C)(=O)=O)cc2OC[C@@H](C)N(C(=O)C2CCCC2)C[C@H]1C | – | · | – | – | ·
CCCCSCc1[nH]c(=O)[nH]c1C(=O)CCCCC(=O)OCC | – | – | · | · | –
C[C@@H]1CN([C@H](C)CO)C(=O)Cc2cc(NS(=O)(=O)c3ccc(F)cc3)ccc2O[C@H]1CN(C)S(=O)(=O)c1ccccc1 | – | · | – | – | ·
C#CCOCCOCCOCCNc1nc(N2CCN(C(=O)[C@H](CCCCN)n3cc([C@@H](N)CC(N)=O)nn3)CC2)nc(N2CCN(C(=O)[C@H](CCCCN)n3cc([C@@H](N)CC(N)=O)nn3)CC2)n1 | – | – | – | 61.3 | ·
CCC1C(=O)N=C(SCC(=O)Nc2nc3ccccc3s2)NC1=O (stereo not given) | – | – | 40.4 | – | –
COc1ccc(CN(C)C[C@@H]2Oc3ccc(NC(=O)NC4CCCCC4)cc3C(=O)N([C@H](C)CO)C[C@H]2C)cc1 | – | · | – | – | ·
CCC1=NN(C(=O)c2ccccc2O)C(O)(c2ccccc2)C1 (stereo not given) | – | – | 72 | – | –
CCOC(=O)N1CCN(C(=O)Cn2nc(C)n3nc(-c4ccc(OC)cc4)cc3c2=O)CC1 | – | – | 38 | – | –
COc1ccc(CN(C)C[C@@H]2Oc3ccc(NC(=O)Nc4ccccc4)cc3C(=O)N([C@@H](C)CO)C[C@H]2C)cc1 | 53 | · | · | – | ·
C[C@H](CO)N1C[C@H](C)[C@H](CN(C)C(=O)Cc2ccccc2)OCCCC[C@H](C)Oc2ccc(NC(=O)c3ccncc3)cc2C1=O | – | · | – | – | ·
O=C1C=C(c2cccs2)C[C@H](c2ccccc2)[C@H]1n1nnc([N+](=O)[O-])n1 | · | 25 | · | · | –
Cn1cnc(S(=O)(=O)N[C@H]2CC[C@@H](CC(=O)N3CCN(c4ccccc4)CC3)O[C@H]2CO)c1 | – | · | – | – | ·
COc1ccc(NC(=O)Nc2ccc3c(c2)C(=O)N([C@@H](C)CO)C[C@H](C)[C@H](CN(C)Cc2ccccc2)OCCCC[C@H](C)O3)cc1 | – | · | – | 57 | ·
CCCNC(=O)[C@H]1[C@H](CO)[C@H]2Cn3c(ccc(-c4cccc(OC)c4)c3=O)[C@@H]1N2CC | · | · | – | – | ·
O=C(c1ccncc1)N1CC2(C1)[C@H](c1ccccc1)[C@@H](CO)N2CC1CCCC1 | · | · | – | – | ·
C[C@@H]1CN([C@@H](C)CO)C(=O)c2cc(N(C)C)ccc2O[C@@H](C)CCCCO[C@H]1CN(C)S(C)(=O)=O | – | · | – | – | ·
CO[C@H]1CN(C)C(=O)c2ccc(NC(=O)c3cnccn3)cc2OC[C@@H](C)N(C)C[C@@H]1C | – | · | · | · | ·
CN(C)C(=O)C[C@H]1C[C@H]2c3cc(NC(=O)c4ccc5c(c4)OCO5)ccc3O[C@H]2[C@H](CO)O1 | – | · | – | – | ·
COc1ccc(C2=Nn3c(nnc3-c3ccc(OC)cc3)SC2)cc1 | – | 29.0 | · | · | –
Cc1nc(S/C(=C\c2ccc(-c3ccc(C(=O)O)c(Cl)c3)o2)C(=O)O)n[nH]1 | – | – | 58.5 | – | ·
Cn1c(=O)n2n(c1=O)[C@H](C1CC1)C=C1CN3[C@@H]([C@H](Cc4ccccc4)OC(=O)[C@@H]3Cc3ccccc3)[C@@H]12 | · | · | – | – | ·
CC1=C(n2ccnc2)CCC1=O | – | 86.4 | · | · | ·
CCCC#Cc1ccc([C@H]2[C@@H](CO)N3CCCCN(CC4CC4)C[C@H]23)cc1 | – | · | – | 53 | ·
CO[C@@H]1CN(C)C(=O)c2cc(NC(=O)Nc3cc(Cl)cc(Cl)c3)ccc2OC[C@H](C)NC[C@H]1C | · | · | · | 57 | ·
CC1=C(N2CCOCC2)CCC1=O | – | – | – | – | ·
SMILES | RAD54 branch | Glyco luc inh | CASP6 VEID inh | RAD52 inh | NSD2 HMT inh
Nc1c(N(CCC2=CCCCC2)C(=O)COc2ccc(F)cc2Cl)c(=O)[nH]c(=O)n1Cc1ccccc1 | – | 56 | – | – | –
CN(C)CC#Cc1ccc([C@H]2[C@@H](CO)N3CCCCN(C(=O)Nc4ccccc4F)C[C@H]23)cc1 | – | · | – | 70 | ·
CCOC(=O)C1=C(C)Nc2ccccc2N/C1=N\S(=O)(=O)c1cc(C(=O)O)ccc1Cl | – | – | 36.6 | – | –
Cc1nc2c3cc(F)ccc3n(CCN3CCCCC3)c2s1 | – | 31.9 | – | – | ·
O=C(O)CN1C(=O)C=CC1=O | – | – | 36 | – | –
O=C(C[C@@H]1CC[C@H]2[C@@H](COC[C@H](O)CN2S(=O)(=O)c2cccc(F)c2)O1)NCCCN1CCOCC1 | – | · | – | – | ·
CN(C)CC#Cc1ccc([C@@H]2[C@@H](CO)N3CCCCN(CC4CC4)C[C@@H]23)cc1 | – | · | – | 71 | ·
Cc1csc(=O)n1CCC(=O)OCc1nnc(-c2ccc([N+](=O)[O-])cc2)o1 | – | – | 52 | – | –
CN1CCN(C(=O)C[C@@H]2CC[C@@H]3[C@H](COc4ccc(NC(=O)c5cscn5)cc4C(=O)N3C)O2)CC1 | – | · | – | – | ·
Cc1ccc(S(=O)(=O)c2nc(-c3ccccc3F)oc2N2CCN(C)CC2)cc1 | · | · | · | · | –
Cc1c(C(=O)Nc2ccc3oc(-c4cccnc4)nc3c2)oc2ccccc12 | – | 29.8 | · | · | –
COc1cc(/C=C/C(=O)N2CCCC=CC2=O)cc(OC)c1OC | · | · | – | – | ·
Cc1ccc(S(=O)(=O)N2[C@@H]3CNC[C@H]2C3c2ccc(-c3cccc(C)c3)cc2)cc1 (stereo not given in full) | · | · | – | 51! | ·
CC(C)NC(=O)Nc1ccc2c(c1)C(=O)N([C@H](C)CO)C[C@H](C)[C@@H](CN(C)S(C)(=O)=O)OCCCC[C@H](C)O2 | – | · | – | – | ·
CC(OC(=O)C1CC(=O)N(Cc2ccco2)C1)C(=O)Nc1ccccc1[N+](=O)[O-] (stereo not given) | – | – | – | – | –
C#CCOCCOCCOCCNc1nc(N2CCN(C(=O)[C@H](CCCCN)n3cc(CN)nn3)CC2)nc(N2CCN(C(=O)[C@H](CCCCN)n3cc([C@@H](N)CC(N)=O)nn3)CC2)n1 | – | – | – | – | ·
COc1ccc(CN(C)C[C@H]2Oc3ccc(NC(=O)Nc4c(C)noc4C)cc3C(=O)N([C@@H](C)CO)C[C@@H]2C)cc1 | – | · | – | – | ·
CN(C)CCCN(C(=O)c1ccc(N2C(=O)CCC2=O)cc1)c1nc2c(F)cccc2s1 | – | – | – | – | ·
COc1ccc2c3c([nH]c2c1)[C@@H](CO)N(C(=O)CN(C)C)CC31CN(Cc2ccccc2)C1 | · | · | · | 60 | ·
CN(C)Cc1cc(C(C)(C)c2cc(CN(C)C)c(O)c(CN(C)C)c2)cc(CN(C)C)c1O | 102 | – | · | · | –
COc1ccc(CNC(=O)C[C@H]2C=C[C@@H](NC(=O)CN(C)C)[C@@H](CO)O2)cc1 | – | · | – | – | ·
CCOC(=O)c1ccc(N2N=C(C)/C(=C/C=C/c3ccco3)C2=O)cc1 | – | – | · | · | –
C[C@H]1CCCCO[C@H](CN(C)Cc2ccc3c(c2)OCO3)[C@@H](C)CN([C@@H](C)CO)C(=O)c2cc(NC(=O)CCC(F)(F)F)ccc2O1 | – | · | – | – | ·
O=C(Cc1ccccc1)NN1C(=O)/C(=C/c2ccccc2C(=O)O)SC1=S | – | – | 61.9 | – | –
CN1[C@@H]2c3ccc(-c4ccccc4F)c(=O)n3C[C@@H]2[C@@H](CO)[C@@H]1C(=O)NCc1ccncc1 | – | · | – | – | ·
COc1ccc2c3c([nH]c2c1)[C@H](CO)N(C(=O)Nc1ccc(F)cc1)CC31CN(C(=O)Cc2ccncc2)C1 | · | · | – | – | ·
CCc1ccc(S(=O)(=O)/N=C2\C=C(Nc3ccc(C(=O)O)cc3)C(=O)c3ccccc32)cc1 | – | – | 97.0 | – | ·
N#C[C@H]1[C@H](c2ccccc2-c2ccccc2)[C@H](CO)N1C(=O)NC1CCCCC1 | · | · | – | – | ·
